From the supplement of paper PMC11417369
± gives the standard deviation of the averaged measurements. The full ranking holds about 25,000 sequences; the median of “ln(normalized median fluorescence intensity)” is about 10, and the highest 2% start at about 12. Shown is part of a subset that was picked to be rich in the highest values.

What follows are sequences tested on PfAP2-G AP2 domain (GST-tagged) (assay: gcPBM binding intensity (ln(normalized median fluorescence intensity)); higher = stronger DNA binding).
In short: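 Binding of GST-tagged P. falciparum DNA-binding domains, expressed in E. coli and used at about 25 μg on average, was carried out for 1 h in 1× PBS containing 1% milk, 0.2 mg/ml BSA, 0.5% salmon testes DNA and 0.03% Triton X-100. The target was an Agilent 4 × 180k array of primer-extended double-stranded 36-bp intergenic genomic probes plus negative controls, read with Alexa488 anti-GST antibody at 488 nm. Binding intensity is the highest Masliner-normalised natural-log median intensity across replicate spots of either probe orientation.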

Sequence | gcPBM binding intensity (ln)
TATGATTTTTATATATGTACGTATGGTGTTTTACAA [XGTACX_site6100] | 11.3 ± 0.53
TATATTAACAAAATGGTGCAATAATTTCTATATTAT [GTGCAC_site9857] | 10.1 ± 0.22
TATTGTATTTAATAAACACACAATATTAAAAATATA [CACACA_site4725] | 9.91 ± 0.16
TTTTCTTACATGAGTGTACACACTTTTTTTCAGAAA [CACACA_site70] | 11.6 ± 0.91
TTGTTAATATGATAAAAGAGGAATATTCTCTTCCTA [GTGCAC_negctrl_site659] | 9.48 ± 0.14
AATTGAAAAAGAAATTGTACATTTTATTTTTATTAT [XGTACX_site1973] | 10.9 ± 0.42
TTTATATGTATTAAGTGTACACATATAATGTATTTT [XGTACX_site16] | 11.5 ± 0.83
TCTTTTTACACCTCTTACATAAAACAAAATAAGGGG [XGTACX_negctrl_site12] | 10.7 ± 0.38
GTTTGTATAGGTTCATGTACAAAAAAAAAAAAAAAA [XGTACX_site537] | 11 ± 0.83
ATAAAACAAATGAGTACACACACATAAAAATTGAAA [CACACA_site7949] | 11.6 ± 1.2
GTATTATATTTCAACTGTACGTAAAACTATTAAAAT [XGTACX_site3679] | 11.7 ± 1.1
ACAAAAAAAAAAAAAATACACACACATAAAAAAAAA [TGCATGCA_negctrl_site333] | 10.1 ± 0.13
TACACAGACGGACACACACACACACTAGAAAAAAAA [CACACA_site4435] | 11.7 ± 1.2
ATAGCCAAAAATCATGCACACCTAAAAAAAAAAAAA [CACACA_site8826] | 10.1 ± 0.6
TACACCAGTTGTGGGAGTACACAAAAAAAGGGAAAA [XGTACX_site6047] | 11.7 ± 1
TATAAAATATAAATTTGTACATATAAAATATTTTAT [XGTACX_site7462] | 10.8 ± 0.53
AAAAACGAAAAAAATACACACCTGAAAAGATATGTA [CACACA_site4644] | 9.72 ± 0.16
CGCCCACAGATATATACACACATATATAAATAAATA [CACACA_site6877] | 10.1 ± 0.3
ATGTTATATATGTATTGTACGTATTTTGTATATTAT [XGTACX_site6607] | 11.6 ± 1.1
TATATCATAAAAAATTGTACATATATATATTATATA [XGTACX_site6726] | 11 ± 0.69
AGTATGTAAATGTGCCATATATATATTAAATACATA [CACACA_negctrl_site14] | 10.1 ± 0.23

Sequence | gcPBM binding intensity (ln)
AATTTTTGTATTTTTAGTACTTAATTTCAAAATAAC [XGTACX_site4234] | 11.2 ± 0.6
ATATATATATATAGTAGTACTCTCTCTGTATATATA [XGTACX_site3754] | 11.3 ± 0.75
TTAATATAATAGAAGTGTACACACATATTTATGTGT [XGTACX_site6672] | 11.5 ± 0.78
ATTTTATAACATTCATGTACACATTTCATTTATTTG [XGTACX_site3028] | 11.3 ± 0.77
ATTTTGATAACCGTACGTACATATATATATATATAT [XGTACX_site6605] | 11.8 ± 0.85
AAAATTTAAATAGGAAGTACGTTCACTAAGAAAATA [XGTACX_site6546] | 11 ± 0.57
TTATTTTTTTTTTTTTGTACACAATTTGACACATTA [XGTACX_site7983] | 11.5 ± 0.91
AAAAATGAAAGGTGTACACATACAAACATAGAAAGA [CACACA_site5020] | 11.7 ± 0.94
TAATACATACACACATGTACATACAGAAATAAATAA [XGTACX_site3245] | 11.2 ± 0.81
AAAAGTATAATAAATTGTACTAACAAATATTTATGT [XGTACX_site7721] | 10.9 ± 0.56
GCATAAGAAATAAATAGTACACACATAGACACACAC [XGTACX_site3095] | 11.6 ± 0.85
TATTATGTATGTATATGTACGTATCTTATTTTATTT [XGTACX_site5008] | 11.3 ± 0.76
CTTTGGTTATAACACACATGCACACGTAAATAAATA [TGCATGCA_site976] | 10.5 ± 0.25
TATGTGTGCAAAAACTGTACACATTAAAGGTATATA [XGTACX_site7627] | 11.7 ± 1.1
TATATATATATCAAGTGTACTTGTGTTTGTAATATT [XGTACX_site8854] | 11.4 ± 1
TTTGTTTTATGTGGTTGTACACAAATACAATTTAAA [XGTACX_site5156] | 11.6 ± 1.1
TTAAATACTAAAAAGTGTACACATACATAAAAAATT [XGTACX_site6261] | 11.7 ± 0.92
TATTCATAATTTTAATGTACAAAATGGTTTGTAATA [XGTACX_site8493] | 10.6 ± 0.33
ATAAATACACACAAGTGTACATACTTCTATAAATAT [XGTACX_site1845] | 11.3 ± 0.96
CACAAACACCCAAACACACACACACCGACATACATA [CACACA_site4410] | 10.2 ± 0.27
GACCATATGAATAATGCACACGTTTTAAAATATTAA [CACACA_site5312] | 10.23 ± 0.028

Sequence | gcPBM binding intensity (ln)
ACATATATTTCAAAGTGTACGCACAATTTTTTTTAC [XGTACX_site6166] | 11.7 ± 1
TTATATATTAATAGTAGTACTATATTGAATCACCCC [XGTACX_site2868] | 11.3 ± 0.85
TTTATTTTTAAAGGCACACACATTTTTATTTTTAAA [CACACA_site2021] | 10.1 ± 0.19
AAAAAACACCCATACACACACACACCGATATATATA [CACACA_site5808] | 10.1 ± 0.18
TTGTTCTATTTAAGTAGTACATACACACACATATAC [XGTACX_site8484] | 11.5 ± 0.71
TCATATATATATATATGTACATATTTATGTATGTAT [XGTACX_site6291] | 11.1 ± 0.66
AAGAAAAAACAAACATGTACACATAATTTAGTTTTT [XGTACX_site3121] | 11.4 ± 0.89
TAAAAGGATGCATATACACACATATAGATTTATATA [CACACA_site7336] | 9.915 ± 0.035
AAAAAAAAATGTCATGGTACACAATTTTTTCTTTTT [XGTACX_site4505] | 11 ± 0.56
TATACTTTATATATTTTGTATATATATTTTTTTTAT [TGCATGCA_negctrl_site530] | 9.645 ± 0.035
TATAAATAAAAGTGTACACACATTAAAATCAAACGT [CACACA_site5316] | 11.7 ± 0.89
ATATAAATATGACACACACACAAAAAAAATAAAGAC [CACACA_site6208] | 10.3 ± 0.2
TTATTTATTTTTATATGTACACAAAAAAAAAAAAAA [XGTACX_site1459] | 11.5 ± 1.1
AAAAAAAAATTAAAAACACACATATATATATATATA [CACACA_site1580] | 9.9 ± 0.67
GAAAATAGCTAAAATACACACAATTAAAAATTATTA [CACACA_site3506] | 9.84 ± 0.16
AAAAATATTAAAAGGCGTACAATACCTGTATGCAAC [XGTACX_site6069] | 11.6 ± 1
ACCTATTTATAATAGTGTACGTACAAATTTGTTTAC [XGTACX_site8176] | 11.7 ± 0.89
AAATTTTAAATAGTATGTACGTATGAAATATATATG [XGTACX_site7511] | 11.4 ± 0.79
TAGTAATATATATTTTGTACATAAAATAATATATAA [XGTACX_site7971] | 10.9 ± 0.59
